Test results taken from PubChem BioAssay AID1159580 (chemical genetic matrix, 2015).
In all, about 5,500 compounds went through this assay and about 2,000 (36%) were called active. Not shown: some 18% with an inconclusive outcome. No stated cut-off is given here; in the data, active means normalized growth mostly below about 0.91 (no sharp cut-off); inconclusive means no clear call, values can overlap the other calls; inactive means mostly above about 0.92. The list shows a part of the results.

Assay: chemical genetic growth profiling, strain panel (AID 1159580);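 further: tested at 20 µM; growth read once vehicle control cultures reached saturation at 30 °C; 1 = growth at the plate median or of vehicle wells; lower values mean less growth of the strain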
Settings: growth OD

Measured: normalized growth

C[C@@H]1CC[C@H]2C(C)(C)C3CC12CC[C@@]3(C)O (some centres not stated)
inactive: S. cerevisiae deletion strains, locus YJR066W, strain TOR1, active compounds read low 0.975 | S. cerevisiae deletion strains, locus YKL009W, strain mrt4, active compounds read low 0.893 | S. cerevisiae deletion strains, locus YKL068W, active compounds read low 1.01 | S. cerevisiae deletion strains, locus YKL085W, strain MDH1 (second series), active compounds read low 0.961 | S. cerevisiae deletion strains, locus YKL085W, strain MDH1, active compounds read low 0.961 | S. cerevisiae deletion strains, locus YKL190W, strain CNB1, active compounds read low 1.01 | S. cerevisiae deletion strains, locus YKR001C, strain vps1, active compounds read low 0.933 | S. cerevisiae deletion strains, locus YKR026C, strain gcn3, active compounds read low 0.994 | S. cerevisiae deletion strains, locus YKR091W, strain srl3, active compounds read low 0.934 | S. cerevisiae deletion strains, locus YLL001W, strain dnm1, active compounds read low 0.949 | S. cerevisiae deletion strains, locus YLR039C, strain RIC1, active compounds read low 0.849 | S. cerevisiae deletion strains, locus YLR058C, strain SHM2, active compounds read low 1 | S. cerevisiae deletion strains, locus YLR102C, strain apc9, active compounds read low 0.989 | S. cerevisiae deletion strains, locus YLR113W, strain HOG1, active compounds read low 0.968 | S. cerevisiae deletion strains, locus YLR262C, strain YPT6, active compounds read low 0.841 | S. cerevisiae deletion strains, locus YLR268W, strain sec22, active compounds read low 0.961 | S. cerevisiae deletion strains, locus YLR342W, strain FKS1 (second series), active compounds read low 0.886 | S. cerevisiae deletion strains, locus YLR370C, strain arc18, active compounds read low 0.92 | S. cerevisiae deletion strains, locus YLR371W, strain rom2, active compounds read low 0.915 | S. cerevisiae deletion strains, locus YLR384C, strain iki3, active compounds read low 0.988 | S. cerevisiae deletion strains, locus YML016C, strain PPZ1, active compounds read low 1.01 | S. cerevisiae deletion strains, locus YML032C, strain rad52, active compounds read low 0.917 | S. cerevisiae deletion strains, locus YML124C, strain tub3, active compounds read low 0.99 | S. cerevisiae deletion strains, locus YMR078C, strain ctf18, active compounds read low 0.998 | S. cerevisiae deletion strains, locus YMR129W, active compounds read low 1.01 | S. cerevisiae deletion strains, locus YMR223W, strain ubp8, active compounds read low 0.952 | S. cerevisiae deletion strains, locus YMR307W, strain GAS1, active compounds read low 0.707 | S. cerevisiae deletion strains, locus YNL067W, strain RPL9B, active compounds read low 0.987 | S. cerevisiae deletion strains, locus YNL183C, strain NPR1, active compounds read low 0.976 | S. cerevisiae deletion strains, locus YNL250W, strain rad50, active compounds read low 0.956 | S. cerevisiae deletion strains, locus YNL271C, strain bni1, active compounds read low 0.938 | S. cerevisiae deletion strains, locus YNL307C, strain MCK1, active compounds read low 0.977 | S. cerevisiae deletion strains, locus YNL322C, strain KRE1 (second series), active compounds read low 0.971 | S. cerevisiae deletion strains, locus YNR049C, strain mso1, active compounds read low 1 | S. cerevisiae deletion strains, locus YOL006C, strain TOP1, active compounds read low 0.982 | S. cerevisiae deletion strains, locus YOL012C, strain htz1 0.706 | S. cerevisiae deletion strains, locus YOL147C, strain pex11, active compounds read low 0.965 | S. cerevisiae deletion strains, locus YOR061W, strain CKA2, active compounds read low 0.958 | S. cerevisiae deletion strains, locus YOR069W, strain VPS5, active compounds read low 0.998 | S. cerevisiae deletion strains, locus YOR080W, strain dia2, active compounds read low 0.967 | S. cerevisiae deletion strains, locus YOR136W, strain idh2, active compounds read low 0.959 | S. cerevisiae deletion strains, locus YOR144C, strain elg1, active compounds read low 0.972 | S. cerevisiae deletion strains, locus YOR184W, strain ser1, active compounds read low 0.9 | S. cerevisiae deletion strains, locus YOR231W, strain MKK1, active compounds read low 0.986 | S. cerevisiae deletion strains, locus YOR316C, strain cot1, active compounds read low 0.987 | S. cerevisiae deletion strains, locus YPL240C, strain hsp82, active compounds read low 0.952 | S. cerevisiae deletion strains, locus YPL241C, strain CIN2, active compounds read low 1.02 | S. cerevisiae deletion strains, locus YPL256C, strain CLN2, active compounds read low 0.969 | S. cerevisiae deletion strains, locus YPR119W, strain clb2, active compounds read low 1 | S. cerevisiae deletion strains, locus YPR141C, strain kar3, active compounds read low 0.991 | S. cerevisiae deletion strains, locus YPR163C, strain tif3, active compounds read low 0.993 | S. cerevisiae deletion strains, locus YPR167C, strain met16, active compounds read low 0.981 | S. cerevisiae deletion strains, strain wtn01, active compounds read low 0.926 | S. cerevisiae strains, strain wild type, active compounds read low 0.965
active: S. cerevisiae deletion strains, locus YKL160W, strain elf1, active compounds read low 0.813 | S. cerevisiae deletion strains, locus YLL026W, active compounds read low 0.747 | S. cerevisiae deletion strains, locus YLL041C, strain sdh2, active compounds read low 0.926 | S. cerevisiae deletion strains, locus YLR027C, strain aat2, active compounds read low 0.781 | S. cerevisiae deletion strains, locus YLR221C, strain rsa3, active compounds read low 0.745 | S. cerevisiae deletion strains, locus YLR258W, strain gsy2, active compounds read low 0.831 | S. cerevisiae deletion strains, locus YLR262C, strain YPT6 (second series), active compounds read low 0.549 | S. cerevisiae deletion strains, locus YLR320W, strain mms22, active compounds read low 0.628 | S. cerevisiae deletion strains, locus YLR330W, strain CHS5, active compounds read low 0.876 | S. cerevisiae deletion strains, locus YLR342W, strain FKS1, active compounds read low 0.861 | S. cerevisiae deletion strains, locus YLR357W, strain rsc2, active compounds read low 0.754 | S. cerevisiae deletion strains, locus YLR418C, strain cdc73, active compounds read low 0.824 | S. cerevisiae deletion strains, locus YML120C, strain ndi1, active compounds read low 0.786 | S. cerevisiae deletion strains, locus YMR058W, strain fet3, active compounds read low 0.891 | S. cerevisiae deletion strains, locus YMR125W, strain sto1, active compounds read low 0.83 | S. cerevisiae deletion strains, locus YMR205C, strain PFK2, active compounds read low 0.697 | S. cerevisiae deletion strains, locus YMR231W, strain pep5, active compounds read low 0.878 | S. cerevisiae deletion strains, locus YNL071W, strain lat1, active compounds read low 0.616 | S. cerevisiae deletion strains, locus YNL209W, strain ssb2, active compounds read low 0.869 | S. cerevisiae deletion strains, locus YNL233W, strain BNI4, active compounds read low 0.83 | S. cerevisiae deletion strains, locus YNL248C, strain rpa49, active compounds read low 0.879 | S. cerevisiae deletion strains, locus YNL298W, strain CLA4, active compounds read low 0.884 | S. cerevisiae deletion strains, locus YNR052C, strain pop2, active compounds read low 0.865 | S. cerevisiae deletion strains, locus YOR001W, strain rrp6, active compounds read low 0.81 | S. cerevisiae deletion strains, locus YOR070C, strain gyp1, active compounds read low 0.813 | S. cerevisiae deletion strains, locus YOR083W, strain WHI5, active compounds read low 0.743 | S. cerevisiae deletion strains, locus YOR106W, strain vam3, active compounds read low 0.713 | S. cerevisiae deletion strains, locus YOR265W, strain rbl2, active compounds read low 0.916 | S. cerevisiae deletion strains, locus YOR270C, strain vph1, active compounds read low 0.618 | S. cerevisiae deletion strains, locus YOR290C, strain snf2, active compounds read low 0.784 | S. cerevisiae deletion strains, locus YPL051W, strain arl3, active compounds read low 0.707 | S. cerevisiae deletion strains, locus YPL078C, strain atp4, active compounds read low 0.837 | S. cerevisiae deletion strains, locus YPL106C, strain sse1, active compounds read low 0.654
